Assay results from the supplement of paper PMC11732987, “Enantioselective OTUD7B fragment discovery through chemoproteomics screening and high-throughput optimisation” (Communications Chemistry, 2025).

Legend:
Assay in all cases: log2 ratio of Biotin-Ahx-Ub-VS probe labelling (fragment/DMSO); higher = less target engagement (more negative = stronger competition), active = hit call of the paper (q ≤ 0.05, log2 ratio ≤ -1)
Details in all cases: compound concentration: 200 uM; treatment time: 3 h
[1] = molecular target: T1, OTUD6B (UniProt Q8N6M0)
T1 sequence (whole entry): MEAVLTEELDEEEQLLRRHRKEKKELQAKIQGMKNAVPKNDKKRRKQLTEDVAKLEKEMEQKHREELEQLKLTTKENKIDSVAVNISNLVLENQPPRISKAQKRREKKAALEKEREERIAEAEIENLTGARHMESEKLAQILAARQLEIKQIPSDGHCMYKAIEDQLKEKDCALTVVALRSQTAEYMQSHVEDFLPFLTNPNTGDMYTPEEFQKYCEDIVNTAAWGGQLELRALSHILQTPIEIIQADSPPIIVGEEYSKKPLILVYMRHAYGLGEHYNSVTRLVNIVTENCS
Outline: (§1)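 Lysate from HEK293T cells, 495 µg per sample in Tris/CHAPS/IGEPAL buffer with protease inhibitors, was treated for 3 h in triplicate with fragment at 200 µM or vehicle. Biotin-Ahx-Ub-VS was next added at 0.5 µM final for 1 h. The labelled DUBs were enriched with NeutrAvidin, digested with LysC and trypsin, and run by diaPASEF LC-MS/MS, with values given as average log2 fragment/vehicle ratios by unpaired t-test on global-median-normalised Spectronaut quantities of proteins with ≥2 unique peptides.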

[2] = molecular target: T2, OTUD7B (UniProt Q6GQQ9)
T2 sequence (whole entry): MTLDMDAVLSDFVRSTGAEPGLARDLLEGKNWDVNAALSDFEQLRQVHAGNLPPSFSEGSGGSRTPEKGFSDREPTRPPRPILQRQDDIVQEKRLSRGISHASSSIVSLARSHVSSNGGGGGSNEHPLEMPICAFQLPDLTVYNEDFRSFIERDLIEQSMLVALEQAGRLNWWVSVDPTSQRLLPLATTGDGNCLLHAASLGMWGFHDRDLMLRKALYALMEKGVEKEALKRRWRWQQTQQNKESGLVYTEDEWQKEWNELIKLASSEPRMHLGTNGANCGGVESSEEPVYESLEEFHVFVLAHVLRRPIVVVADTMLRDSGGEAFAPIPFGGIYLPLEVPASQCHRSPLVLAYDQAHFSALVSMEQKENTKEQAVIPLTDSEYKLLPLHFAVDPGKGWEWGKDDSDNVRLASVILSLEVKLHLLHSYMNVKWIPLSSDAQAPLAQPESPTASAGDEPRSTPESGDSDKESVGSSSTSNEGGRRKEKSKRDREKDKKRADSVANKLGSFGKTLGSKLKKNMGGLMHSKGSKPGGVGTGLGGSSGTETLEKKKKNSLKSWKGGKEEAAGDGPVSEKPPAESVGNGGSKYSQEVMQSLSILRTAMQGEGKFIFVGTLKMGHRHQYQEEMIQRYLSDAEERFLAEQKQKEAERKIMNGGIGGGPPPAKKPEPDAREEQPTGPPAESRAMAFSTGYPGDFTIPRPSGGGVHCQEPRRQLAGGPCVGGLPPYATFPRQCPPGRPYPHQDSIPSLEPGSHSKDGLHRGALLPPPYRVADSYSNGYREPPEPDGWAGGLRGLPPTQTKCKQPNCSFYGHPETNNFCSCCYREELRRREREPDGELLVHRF
Outline: as §1

[3] = molecular target: PRPF8 (UniProt Q6P2Q9)
Outline: as §1

[4] = molecular target: T3, PSMD7 (UniProt P51665)
T3 sequence (whole entry): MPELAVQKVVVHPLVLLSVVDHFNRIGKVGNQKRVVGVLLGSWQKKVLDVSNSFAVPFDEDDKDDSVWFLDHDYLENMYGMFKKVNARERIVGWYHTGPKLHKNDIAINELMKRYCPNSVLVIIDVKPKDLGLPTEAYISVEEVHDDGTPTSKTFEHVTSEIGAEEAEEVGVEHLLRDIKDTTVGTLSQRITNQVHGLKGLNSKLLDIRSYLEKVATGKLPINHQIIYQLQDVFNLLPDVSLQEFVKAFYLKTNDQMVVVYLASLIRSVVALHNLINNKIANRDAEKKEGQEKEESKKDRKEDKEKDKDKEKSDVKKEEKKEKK
Outline: as §1

[5] = molecular target: UCHL1 (UniProt P09936)
Chain of UCHL1 (P09936 whole entry, looked up): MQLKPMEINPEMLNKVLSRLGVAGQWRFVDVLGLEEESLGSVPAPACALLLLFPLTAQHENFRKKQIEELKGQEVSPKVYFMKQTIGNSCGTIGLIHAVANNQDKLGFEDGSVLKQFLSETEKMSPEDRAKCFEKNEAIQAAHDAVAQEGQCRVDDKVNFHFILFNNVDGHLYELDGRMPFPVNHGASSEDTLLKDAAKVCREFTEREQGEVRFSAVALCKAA
Outline: as §1

[6] = molecular target: T4, UCHL3 (UniProt P15374)
T4 sequence (whole entry): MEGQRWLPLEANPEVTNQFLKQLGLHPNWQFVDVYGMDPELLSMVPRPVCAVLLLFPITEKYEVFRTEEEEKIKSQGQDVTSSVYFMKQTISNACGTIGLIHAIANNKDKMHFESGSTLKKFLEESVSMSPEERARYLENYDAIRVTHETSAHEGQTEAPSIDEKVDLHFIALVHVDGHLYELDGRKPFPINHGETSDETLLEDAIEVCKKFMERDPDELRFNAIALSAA
Outline: as §1

[7] = molecular target: T5, UCHL5 (UniProt Q9Y5K5)
T5 sequence (whole entry): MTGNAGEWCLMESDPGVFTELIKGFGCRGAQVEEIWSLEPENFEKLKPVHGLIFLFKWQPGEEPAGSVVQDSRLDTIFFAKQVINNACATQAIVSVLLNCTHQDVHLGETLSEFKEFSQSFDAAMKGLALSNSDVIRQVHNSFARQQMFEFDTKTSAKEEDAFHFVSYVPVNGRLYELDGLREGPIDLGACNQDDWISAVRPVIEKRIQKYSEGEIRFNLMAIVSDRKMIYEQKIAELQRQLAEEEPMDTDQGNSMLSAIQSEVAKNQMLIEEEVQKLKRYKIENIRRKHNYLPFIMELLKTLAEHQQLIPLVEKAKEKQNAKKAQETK
Outline: as §1

[8] = molecular target: USP10 (UniProt Q14694)
Chain of USP10 (Q14694 whole entry): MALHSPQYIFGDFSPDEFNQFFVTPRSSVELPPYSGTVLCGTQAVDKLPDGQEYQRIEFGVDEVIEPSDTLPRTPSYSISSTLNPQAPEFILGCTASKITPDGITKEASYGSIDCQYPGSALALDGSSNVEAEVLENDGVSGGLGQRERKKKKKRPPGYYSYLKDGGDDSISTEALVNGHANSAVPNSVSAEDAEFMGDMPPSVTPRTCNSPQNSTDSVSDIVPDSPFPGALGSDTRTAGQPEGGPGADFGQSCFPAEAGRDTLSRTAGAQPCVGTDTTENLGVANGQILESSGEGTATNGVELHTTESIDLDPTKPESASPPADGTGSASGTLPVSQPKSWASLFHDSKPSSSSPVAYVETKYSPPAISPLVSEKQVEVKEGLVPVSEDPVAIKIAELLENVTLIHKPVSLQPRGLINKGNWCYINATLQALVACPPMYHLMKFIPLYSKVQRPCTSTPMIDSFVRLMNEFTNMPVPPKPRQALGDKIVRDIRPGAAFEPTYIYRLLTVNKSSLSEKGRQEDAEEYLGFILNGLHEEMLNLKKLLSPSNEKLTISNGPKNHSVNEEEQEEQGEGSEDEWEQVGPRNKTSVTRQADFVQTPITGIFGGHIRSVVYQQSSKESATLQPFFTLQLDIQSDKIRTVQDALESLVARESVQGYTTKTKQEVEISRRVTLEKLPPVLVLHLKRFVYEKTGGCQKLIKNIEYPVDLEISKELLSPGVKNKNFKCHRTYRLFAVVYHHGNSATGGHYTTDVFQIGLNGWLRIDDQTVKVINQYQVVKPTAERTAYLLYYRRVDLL
Outline: as §1

[9] = molecular target: T6, USP15 (UniProt Q9Y4E8)
T6 sequence (whole entry): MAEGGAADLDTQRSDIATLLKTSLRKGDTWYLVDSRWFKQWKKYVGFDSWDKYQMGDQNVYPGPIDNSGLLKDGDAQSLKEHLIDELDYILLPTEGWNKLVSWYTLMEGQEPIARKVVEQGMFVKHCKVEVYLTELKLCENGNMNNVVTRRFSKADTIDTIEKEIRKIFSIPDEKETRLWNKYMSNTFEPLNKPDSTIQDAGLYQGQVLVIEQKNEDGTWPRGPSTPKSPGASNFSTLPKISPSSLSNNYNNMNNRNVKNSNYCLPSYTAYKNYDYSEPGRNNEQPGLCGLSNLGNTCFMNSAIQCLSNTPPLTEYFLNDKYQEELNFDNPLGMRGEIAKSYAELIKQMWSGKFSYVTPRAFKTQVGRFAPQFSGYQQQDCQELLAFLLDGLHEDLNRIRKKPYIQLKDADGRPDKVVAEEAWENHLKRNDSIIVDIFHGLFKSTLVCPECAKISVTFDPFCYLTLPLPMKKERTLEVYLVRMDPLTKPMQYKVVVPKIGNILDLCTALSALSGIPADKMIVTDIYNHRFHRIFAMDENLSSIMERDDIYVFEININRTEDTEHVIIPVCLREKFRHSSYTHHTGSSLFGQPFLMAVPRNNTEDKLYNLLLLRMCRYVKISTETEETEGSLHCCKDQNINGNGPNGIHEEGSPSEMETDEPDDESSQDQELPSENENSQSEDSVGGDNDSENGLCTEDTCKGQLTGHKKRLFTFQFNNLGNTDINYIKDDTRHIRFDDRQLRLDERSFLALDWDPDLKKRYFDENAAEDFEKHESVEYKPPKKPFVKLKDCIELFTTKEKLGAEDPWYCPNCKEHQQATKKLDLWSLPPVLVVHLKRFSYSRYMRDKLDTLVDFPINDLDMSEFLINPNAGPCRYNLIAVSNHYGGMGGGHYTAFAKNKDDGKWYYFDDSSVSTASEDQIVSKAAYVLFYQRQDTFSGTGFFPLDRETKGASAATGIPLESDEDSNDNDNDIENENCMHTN
Outline: as §1

[10] = molecular target: USP16 (UniProt Q9Y5T5)
Chain of USP16 (Q9Y5T5 whole entry, looked up): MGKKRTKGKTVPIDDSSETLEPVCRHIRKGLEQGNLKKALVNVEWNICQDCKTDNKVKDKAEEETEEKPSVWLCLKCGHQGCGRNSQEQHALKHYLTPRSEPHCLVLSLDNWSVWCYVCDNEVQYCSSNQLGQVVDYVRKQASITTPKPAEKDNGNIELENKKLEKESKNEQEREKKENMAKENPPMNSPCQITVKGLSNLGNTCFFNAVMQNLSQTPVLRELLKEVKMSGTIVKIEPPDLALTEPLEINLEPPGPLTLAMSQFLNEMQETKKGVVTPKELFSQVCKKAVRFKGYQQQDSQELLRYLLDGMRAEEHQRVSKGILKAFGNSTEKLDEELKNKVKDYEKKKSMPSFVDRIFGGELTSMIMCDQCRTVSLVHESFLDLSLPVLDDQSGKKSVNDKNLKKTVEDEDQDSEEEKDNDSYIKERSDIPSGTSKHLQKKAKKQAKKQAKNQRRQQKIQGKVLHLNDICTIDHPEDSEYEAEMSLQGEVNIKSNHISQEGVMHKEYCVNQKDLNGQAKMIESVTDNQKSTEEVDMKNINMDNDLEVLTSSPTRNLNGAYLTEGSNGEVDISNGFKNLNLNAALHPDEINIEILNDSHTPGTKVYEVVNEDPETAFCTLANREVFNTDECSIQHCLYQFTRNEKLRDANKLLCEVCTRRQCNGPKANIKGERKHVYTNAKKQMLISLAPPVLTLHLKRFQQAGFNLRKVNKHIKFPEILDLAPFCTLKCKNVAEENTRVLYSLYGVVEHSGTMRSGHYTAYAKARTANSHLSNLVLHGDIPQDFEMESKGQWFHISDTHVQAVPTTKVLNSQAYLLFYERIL
Outline: as §1

Measured: log2 ratio of Biotin-Ahx-Ub-VS probe labelling

Cl.O=C(CCl)N1CCN(Cc2ccccc2)CC1
inactive: [1] -0.117 | [2] -0.1 | [3] -0.0463 | [4] -0.259 | [5] -0.902 | [6] 0.47 | [7] -0.282 | [8] -0.119 | [9] -0.171 | [10] -0.587
